Compound activity as filed in PubChem BioAssay.
HT1080NT lethal – qHTS for induction of synthetic lethality in tumor cells producing 2HG: qHTS for the HT-1080-NT fibrosarcoma cell line; HT-1080-NT fibrosarcoma viability, CellTiter-Glo ATP luminescence, 48 h; Potency, µM (doses to about 46.1 µM), inactives show at the top dose activity, negative = less viability, actives largely listed as cytotoxic; 1.6% of 360,000 active;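 further: NT is the 2HG producing partner of a matched IDH1 knockdown line; 0% = DMSO-treated cells and -100% = media-only wells without cells; nearly all actives have a fitted effect of over 55% in size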
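Luminescent CellTiter-Glo readout after 48 hours of compound exposure at 37 degrees C defined viability of HT-1080-NT cells. Activity was normalized to DMSO wells and cell-free media wells; concentration-response curves were fitted and assigned curve classes.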
HepG2 tox – qHTS for Inhibitors of TGF-b: Cytotox Counterscreen; AID 588856, 2011; Potency, µM (series often up to 46.1 µM), without a hit: top-dose activity change, negative = cytotoxicity, most hits filed as cytotoxic; HepG2 CAGA-GFP viability, ATP luminescence, 18 h; 0.76% of 410,000 active
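HepG2 CAGA-GFP cells (1000/well, DMEM with 1% FBS) received compound, then TGF-beta at 500 pg/mL final, and were incubated 18 hours at 37 degrees C. Viability was read by CellTiter-Glo luminescence. Media-only wells were set as complete cell-killing and DMSO as no toxicity.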
TDP1 cell noCPT – qHTS for Inhibitors of human tyrosyl-DNA phosphodiesterase 1 (TDP1): qHTS in cells in absence of CPT; Potency, µM (series often up to 46.2 µM), for inactives: top-dose activity change, negative = growth inhibition, usual class: inhibitors; 15% of 420,000 active; DT40 Tdp1-/- hTDP1 cells, no CPT, ATP luminescence, 48 h; further: on the % scale 0 is the no-effect control and ±100 the full control effect; nearly all actives have a fitted effect of over 55% in size
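Chicken DT40 Tdp1-/- cells stably complemented with human TDP1 were seeded at 400 cells/well with DMSO in place of 20 nM camptothecin. After compound pinning, cells grew at least 48 hr at 37 °C; viability read by CellTiter-Glo luminescence.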
TGFb SMAD3 inh – qHTS for Inhibitors of TGF-b; 1.2% of 410,000 active; AID 588855, 2011; HepG2 CAGA-GFP TGF-b/SMAD3 reporter, GFP fluorescence, 18 h; TGF-beta stimulated, 500 pg/mL final; Potency, µM (top dose mostly 46.1 µM), without a hit: top-dose activity, negative = inhibition, actives largely listed as inhibitors; further: on the % scale 0 is the no-effect control and ±100 the full control effect; nearly all actives have a fitted effect of over 65% in size
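Using HEPG2 CAGA-GFP reporter cells at 1000 cells/well, we pinned test compounds, stimulated with recombinant TGF-beta (500 pg/mL final) and measured total well GFP after 18 h.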
HT1080 IDH1KD tx – qHTS for induction of synthetic lethality in tumor cells producing 2HG: qHTS for the HT-1080-IDH1KD cell line; Potency, µM (top dose mostly 46.1 µM), without a hit: at the top dose activity, negative = toxicity, usual class: cytotoxic; 2% of 360,000 active; AID 686971, 2013; HT-1080 IDH1 knockdown viability, ATP luminescence, 48 h;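 further: 0% = DMSO wells and -100% = cell-free medium wells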
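CellTiter-Glo luminescence after 48 h compound exposure at 37 degrees C of IDH1-knockdown HT-1080 cells in 5% FBS RPMI. %Activity scaled between DMSO wells and cell-free media wells, with curves fitted and assigned curve classes.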
DT40 TDP1 CPT – qHTS for Inhibitors of human tyrosyl-DNA phosphodiesterase 1 (TDP1): qHTS in cells in presence of CPT; Potency, µM (doses to about 46.2 µM), inactives show top-dose activity change, negative = growth inhibition, usual class: inhibitors; chicken DT40 Tdp1-/-;hTDP1 cells + 20 nM CPT, ATP luminescence, 48 h; 12% of 420,000 active; further: on the % scale 0 is the no-effect control and ±100 the full control effect; nearly all actives have a fitted effect of over 55% in size
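Chicken DT40 Tdp1-/- cells complemented with human TDP1, 400 cells/well, exposed to compounds plus 20 nM camptothecin for at least 48 h at 37 C; viability read as ATP content by CellTiter-Glo luminescence.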
Numbers without * were called inactive. In the library only some 17% were active in any assay of this set; here they are far more common. The call rests on the fitted dose curve; in most records, active means well fitted curve in the direction sought with a large enough effect; inconclusive means small, poorly fitted or top-dose-only effect, or another doubt; inactive means no such curve, though single readings can be large; an effect the other way counts as inactive or inconclusive. Potency means the concentration at half of the fitted maximal effect.

Screening O=C(NCc1ccccn1)c1cc(-c2ccc(-c3ccccc3)cc2)nc2ccccc12 returned HT1080NT lethal inconclusive, HepG2 tox -32%, TDP1 cell noCPT 8.2µM*, TGFb SMAD3 inh -11%, HT1080 IDH1KD tx inconclusive and DT40 TDP1 CPT 16µM*.
For O=C(O)c1ccccc1C(=O)c1ccc(Br)s1 the results were HT1080NT lethal 3%, HepG2 tox -9%, TDP1 cell noCPT -6%, TGFb SMAD3 inh -1%, HT1080 IDH1KD tx inconclusive and DT40 TDP1 CPT 8%.
Screening Nc1ccc(NC(=O)CCN2CCOCC2)cc1 returned HT1080NT lethal 20%, HepG2 tox 18%, TDP1 cell noCPT -14%, TGFb SMAD3 inh -2%, HT1080 IDH1KD tx 12% and DT40 TDP1 CPT -2%.
Screening Cc1ccc(NC(=O)CCC(=O)N/N=C/c2ccccc2O)cc1 returned HT1080NT lethal inconclusive, HepG2 tox -22%, TDP1 cell noCPT 15µM*, TGFb SMAD3 inh -30%, HT1080 IDH1KD tx inconclusive and DT40 TDP1 CPT 10µM*.
`Cc1ccc(C)n1-n1c(C)nc2sc(-c3ccccc3)cc2c1=O` gave HT1080NT lethal -20%, HepG2 tox -10%, TDP1 cell noCPT 15µM*, TGFb SMAD3 inh -25%, HT1080 IDH1KD tx -23% and DT40 TDP1 CPT 18µM*.
Screening CCC(=O)N1CCc2cc(S(=O)(=O)NCCC(=O)N3CCN(Cc4ccccc4)CC3)ccc21 returned HT1080NT lethal 0%, HepG2 tox -14%, TDP1 cell noCPT -28%, TGFb SMAD3 inh -8%, HT1080 IDH1KD tx 3% and DT40 TDP1 CPT -14%.
For CC1CN(C(=O)CCC(=O)NCc2ccccc2)c2ccccc2O1 (configuration not stated) the results were HT1080NT lethal 0%, HepG2 tox -6%, TDP1 cell noCPT 8%, TGFb SMAD3 inh -1%, HT1080 IDH1KD tx 0% and DT40 TDP1 CPT -20%.
CCOc1ccc2nc(SCCNS(=O)(=O)c3ccccc3)sc2c1 was read as HT1080NT lethal inconclusive, HepG2 tox -8%, TDP1 cell noCPT 16µM*, TGFb SMAD3 inh inconclusive, HT1080 IDH1KD tx inconclusive and DT40 TDP1 CPT -28%.
For O=C1c2ccccc2C(c2nnnn2-c2ccc3c(c2)OCCO3)N1Cc1cccs1 (configuration not stated) the results were HT1080NT lethal 10%, TDP1 cell noCPT inconclusive, HT1080 IDH1KD tx 7% and DT40 TDP1 CPT inconclusive.
`COc1ccc(-c2cc(C(=O)Nc3cccc(S(=O)(=O)NCc4ccco4)c3)c3ccccc3n2)cc1OC` gave HT1080NT lethal 0%, HepG2 tox -3%, TDP1 cell noCPT 6.5µM*, TGFb SMAD3 inh -36%, HT1080 IDH1KD tx -12% and DT40 TDP1 CPT 10µM*.
Screening CC(C)CN=Cc1c(O)c([N+](=O)[O-])cc2oc3c(c12)CCCC3 returned HT1080NT lethal -10%, HepG2 tox -6%, TDP1 cell noCPT inconclusive, TGFb SMAD3 inh -28%, HT1080 IDH1KD tx -12% and DT40 TDP1 CPT inconclusive.
O=C(NCCc1ccccc1)c1cccc(N2CCCC2=O)c1 was read as HT1080NT lethal 3%, HepG2 tox -25%, TDP1 cell noCPT -19%, TGFb SMAD3 inh 4%, HT1080 IDH1KD tx 0% and DT40 TDP1 CPT 1%.
Screening Cc1ccccc1C(=O)Nc1nnc(-c2ccncc2)o1 returned HT1080NT lethal 0%, HepG2 tox -18%, TDP1 cell noCPT inconclusive, TGFb SMAD3 inh -13%, HT1080 IDH1KD tx -3% and DT40 TDP1 CPT -28%.
CC(=O)c1ccc(Sc2nnc(C)s2)c([N+](=O)[O-])c1 was read as HT1080NT lethal -1%, HepG2 tox 14%, TDP1 cell noCPT inconclusive, TGFb SMAD3 inh -2%, HT1080 IDH1KD tx 4% and DT40 TDP1 CPT -20%.
`Cc1ccc(-n2nc3c(c2NC(=O)c2cccs2)CS(=O)(=O)C3)cc1C` gave HT1080NT lethal 0%, HepG2 tox -3%, TDP1 cell noCPT 1%, TGFb SMAD3 inh 7%, HT1080 IDH1KD tx -2% and DT40 TDP1 CPT -21%.
COc1ccc(N)c2c1C(=O)c1ccccc1C2=O was read as HT1080NT lethal -9%, HepG2 tox -14%, TDP1 cell noCPT inconclusive, TGFb SMAD3 inh inconclusive, HT1080 IDH1KD tx -24% and DT40 TDP1 CPT inconclusive.
For Cc1ccccc1NC(=O)Nc1ccccc1Br the results were HT1080NT lethal -3%, HepG2 tox 0%, TDP1 cell noCPT inconclusive, TGFb SMAD3 inh 0%, HT1080 IDH1KD tx 9% and DT40 TDP1 CPT 10µM*.
Screening COc1cc(Br)c(/C=C/c2ccc3cccc(O)c3n2)cc1OC returned HT1080NT lethal -30%, HepG2 tox -29%, TDP1 cell noCPT 13µM*, TGFb SMAD3 inh inconclusive, HT1080 IDH1KD tx -18% and DT40 TDP1 CPT 12µM*.
Screening COc1ccc(/C=C/C(=O)c2ccc(O)cc2)cc1CN1CCOCC1 returned HT1080NT lethal -36%, HepG2 tox -26%, TDP1 cell noCPT 29µM*, TGFb SMAD3 inh inconclusive, HT1080 IDH1KD tx inconclusive and DT40 TDP1 CPT inconclusive.
c1ccc(Nc2c(-c3ccco3)nc3ccccn23)cc1 was read as HT1080NT lethal 7%, HepG2 tox -38%, TDP1 cell noCPT 23µM*, TGFb SMAD3 inh 0%, HT1080 IDH1KD tx 3% and DT40 TDP1 CPT inconclusive.
Clc1ccccc1-c1nnc(CNC2CC2)o1 was read as HT1080NT lethal 9%, HepG2 tox 12%, TDP1 cell noCPT -1%, TGFb SMAD3 inh 15%, HT1080 IDH1KD tx 6% and DT40 TDP1 CPT inconclusive.
